Experimental data: PubChem BioAssay AID743266 (National Center for Advancing Translational Sciences (NCATS), 2014)
The whole screen tested about 410,000 compounds, of which about 310 (0.076%) were called active. Entries that show only a call come without a potency. About 2% were inconclusive and are not listed. Calls come from the whole dose curve; as a rule, active = well fitted activation curve with a large enough effect; inconclusive = small, poorly fitted or top-dose-only effect, or another doubt; inactive = no such curve, though single readings can be large or run the other way. The sample as a whole holds a higher share of actives than the screen did.

Each molecule was assayed against Parathyroid hormone/parathyroid hormone-related peptide receptor (Homo sapiens) (UniProt Q03431) (assay: qHTS for PTHR1 Agonists: Primary Screen). Conditions: HEK293 GP2 PTHR1 cells, GloSensor cAMP luminescence, 1 h; series mostly up to 115 µM.
Text: The goal of the proposed studies is to discover new compounds that act as potent agonists on the parathyroid hormone receptor type-1 (PTHR1). The PTHR1 plays critical roles in maintaining blood calcium and phosphate levels, as well as in controlling bone remodeling. PTHR1 agonists could thus be useful for treating diseases such as hypoparathyroidism and osteoporosis. In the former disease, an agonist drug would help maintain normal blood calcium and phosphate levels under conditions of parathyroid hormone deficiency. In the latter disease, an agonist drug would stimulate new bone formation and thus reduce the risk of fracture, under conditions of bone fragility, as occurs in aging.
To that end, we performed a quantitative high-throughput screening (qHTS) of the Molecular Libraries Probe Centers Network (MLPCN) compound libraries at the NIH Chemical Genomics Center (NCGC) for the parathyroid hormone receptor type-1 (PTHR1) using a unique HEK-293-derived cell line (GP2) that expresses the PTHR1 and a glosensor cAMP reporter construct.
NIH Molecular Libraries Probe Production Centers Network [MLPCN]
NIH Chemical Genomics Center [NCGC]
Assay Submitter (PI): Thomas Gardella, Massachusetts General Hospital
4 microL are dispensed into a 1536-well micro plate to yield 3,000 cells/well. The plates are then incubated overnight, after which 4 microL of 0.5 mM of BIoTium Luciferin plus 0.5 mM IBMX are added. They are then incubated at 37 degree for one hour before 23 nL of compounds are added through pinning and then incubated at 37 degree again for another hour. After the plates are kept at room temperature for 15 min before they are read on the ViewLux to measure luminescence.
Note: nearly all actives have a fitted effect of over 55% in size.
Potency is the fitted concentration of half-maximal effect.

Sequence of Parathyroid hormone/parathyroid hormone-related peptide receptor (Homo sapiens) (Q03431 whole entry, looked up): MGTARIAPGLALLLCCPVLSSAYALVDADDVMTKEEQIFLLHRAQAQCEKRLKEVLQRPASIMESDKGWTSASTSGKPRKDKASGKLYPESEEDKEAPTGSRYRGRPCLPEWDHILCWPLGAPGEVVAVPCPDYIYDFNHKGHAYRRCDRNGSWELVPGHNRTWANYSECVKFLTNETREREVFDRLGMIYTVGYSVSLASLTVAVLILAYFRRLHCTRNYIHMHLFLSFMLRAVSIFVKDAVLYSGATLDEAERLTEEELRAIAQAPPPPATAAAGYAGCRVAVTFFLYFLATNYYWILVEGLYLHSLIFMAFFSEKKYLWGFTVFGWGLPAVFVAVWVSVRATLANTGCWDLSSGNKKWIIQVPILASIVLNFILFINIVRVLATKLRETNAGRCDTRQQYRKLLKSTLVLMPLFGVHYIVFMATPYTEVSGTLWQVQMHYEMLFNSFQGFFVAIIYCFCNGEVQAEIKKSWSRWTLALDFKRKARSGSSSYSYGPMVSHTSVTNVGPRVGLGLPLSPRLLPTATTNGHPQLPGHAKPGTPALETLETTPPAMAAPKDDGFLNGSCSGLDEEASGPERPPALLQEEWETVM

Row | Compound | Potency
1 | COc1ccc(C2(Nc3cccc(F)c3)C(=O)c3ccccc3C2=O)cc1 | inactive
2 | Cc1cc(C)cc(NS(=O)(=O)c2ccc(-c3cc(C)no3)s2)c1 | inactive
3 | CCOC(=O)c1ccccc1NC(=O)c1sc2nc(-c3ccc(F)cc3)cn2c1C | inactive
4 | CC(CCCc1ccccc1)NC(=O)c1nn(-c2ccc(Cl)cc2)nc1CO (stereo unspecified) | inactive
5 | COc1cccc(NC(=O)N2CCN(C(=O)c3nsc4ccccc34)CC2)c1 | inactive
6 | COc1ccc2c(c1)c(=O)c(C(=O)c1ccccc1)cn2CC(=O)Nc1ccc2c(c1)OCCO2 | inactive
7 | Cc1cc(C)cc(NC(=O)Cn2nc(N3CCN(c4ccccc4)CC3)ccc2=O)c1 | inactive
8 | Cc1ccsc1CN(C(=O)c1oc2ccc(Br)cc2c1C)C1CCS(=O)(=O)C1 (stereo unspecified) | inactive
9 | COc1ccc(OC)c(-n2nnc(-c3nc(-c4cc(OC)c(OC)c(OC)c4)no3)c2C)c1 | inactive
10 | CCOc1ccc(C(=O)c2cn(Cc3ccccc3OC)c3ccc(F)cc3c2=O)cc1 | inactive
11 | COc1cccc(-c2n[nH]c3c2C(c2cccc(O)c2)N(C)C3=O)c1 (stereo unspecified) | inactive
12 | Cc1cc(C)cc(NC(=O)CSc2nc(=O)n(CCN3CCOCC3)c3c2CCC3)c1 | inactive
13 | CCN(CC)S(=O)(=O)c1ccc2c(c1)nc(CN(C)C(=O)Nc1ccc(Cl)cc1)n2C | inactive
14 | COC(=O)c1ccccc1NC(=O)c1ccc(COc2ccccc2Cl)o1 | inactive
15 | CCc1ccc(NC(=O)CCS(=O)(=O)c2cc3c(cc2Cl)NC(=O)CO3)cc1 | inactive
16 | CCc1cccc(C)c1NS(=O)(=O)c1ccc(-c2cc(C)no2)s1 | inactive
17 | Cc1ccc(CCNC(=O)C2CCN(c3nnc(-n4cccc4CNc4ccc(C)cc4)s3)CC2)cc1 | inactive
18 | Cc1oc2ncnc(N3CCCCC3)c2c1C(=O)N1CCN(c2cccc(Cl)c2)CC1 | inactive
19 | CSc1nn(Cc2cccc(C)c2)c(N)c1S(=O)(=O)c1ccccc1 | inactive
20 | COc1cc(NC(=O)c2nc3ccccc3nc2C)cc(OC)c1OC | inactive
21 | COc1ccccc1C(=O)Nc1c(C(=O)N(C)Cc2ccccc2)sc2nc(C)c(Cl)c(C)c12 | inactive
22 | CCN(Cc1ccccc1)Cc1c(O)ccc2c(=O)c(-c3ccc(Cl)cc3Cl)coc12 | inactive
23 | COC(=O)c1cc(NC(=O)c2sc3ccccc3c2Cl)cc(C(=O)OC)c1 | inactive

Row | Compound | Potency
24 | CCN(C(=O)Cn1cnc2sc(C)c(S(=O)(=O)N3CCN(c4ncccn4)CC3)c2c1=O)c1ccccc1F | inactive
25 | COC(=O)c1cc(NC(=O)CCc2c(C)nc3c4c(C)cc(C)nc4nn3c2C)cc(C(=O)OC)c1 | inactive
26 | Cc1oc2ccc(O)c(CN3CCOCC3)c2c1C(=O)Nc1cccc(Cl)c1C | inactive
27 | CC1CCN(S(=O)(=O)c2ccc3c(c2)N(CC(=O)NCc2ccccc2Cl)C(=O)CO3)CC1 | inactive
28 | Cc1c(NC(=O)c2cc(=O)c3ccccc3o2)c(=O)n(-c2ccccc2)n1C | inactive
29 | CCOc1ccccc1CNC(=O)c1ccc(-n2c(C)cc3c2CCC(C)C3)cc1 (stereo unspecified) | inactive
30 | CCc1ccc(CN(Cc2ccco2)C(=O)COc2ccc(Cl)c(C)c2)cc1 | inactive
31 | CCc1nn(CC(=O)N2CCN(c3ccc(Cl)cc3)CC2)c(=O)c2cc3occc3n12 | inactive
32 | Cc1ccc(Cc2cnc(N)s2)o1 | 3.55 µM (active)
33 | CCOC(=O)C1CCN(c2nc3c(S(=O)(=O)c4ccc(CC)cc4)nnn3c3ccc(Cl)cc23)CC1 | inactive
34 | Cc1ccccc1-c1nc2scc(CCNC(=O)C(=O)Nc3ccc(F)cc3F)n2n1 | inactive
35 | CCOc1ccc(OCC)c(NS(=O)(=O)c2ccc3[nH]c(=O)ccc3c2)c1 | inactive
36 | CCN(CC)S(=O)(=O)c1ccc2c(c1)N(CC(=O)NCc1ccccc1)C(=O)CS2 | inactive
37 | CCCCSc1ncnc2c1sc1nc(N3CCOCC3)c3c(c12)CCCC3 | 79.4 µM (active)
38 | COc1ccc(NC(=O)Cn2c(=O)cc(C)c3c(C)nn(-c4cccc(Cl)c4C)c32)cc1OC | inactive
39 | Cc1ccc(OCC(=O)Nc2ccc(Cl)c(-c3nc4ccccc4[nH]3)c2)cc1C | inactive
40 | CCC(CC)c1nn2cc(-c3ccccc3)nc2s1 | inactive
41 | Cc1[nH]c2ccccc2c1C(c1ccccc1)c1cccs1 (stereo unspecified) | inactive
42 | Cn1c(=O)c(C(=O)O)nn(-c2ccccc2)c1=O | inactive
43 | O=C(NCCc1ccccc1)c1ccc2c(c1)N(Cc1ccc(F)cc1)C(=O)c1ccccc1S2(=O)=O | inactive
44 | COc1ccc(OC)c(CNC(=O)CN2C(=O)CCn3nc(-c4cn(C)c5ccccc45)cc32)c1 | inactive
45 | Cc1ccc(C)c(N2CCN(C(=O)CN3C(=O)COc4ccc(S(=O)(=O)N5CCCCCC5)cc43)CC2)c1 | inactive
46 | CCOc1ccc(OCC)c(NC(=O)c2c(C)nn(-c3ccccc3)c2-n2cccc2)c1 | inactive

Row | Compound | Potency
47 | COc1cc(C(=O)NCCS(=O)(=O)N2CCN(c3ccccc3)CC2)cc(OC)c1OC | inactive
48 | NS(=O)(=O)c1ccc(CCNC(=O)CCCn2c(SCC(=O)N3CCCC3)nc3ccsc3c2=O)cc1 | 21.6 µM (active)
49 | CCCCN(CC)CCCNC(=O)c1nn(C)c2c1CS(=O)(=O)c1ccccc1-2 | inactive
50 | CN(C)Cc1c(O)ccc2c(=O)c(-c3ccccc3Cl)coc12 | inactive
51 | COc1ccc(-c2noc(CCC(=O)N(C)c3ccccc3C)n2)cc1 | inactive
52 | CC1CCN(S(=O)(=O)c2ccc3c(c2)N(CC(=O)NCCc2ccccc2)C(=O)CO3)CC1 | inactive
53 | Cc1cccc(N2CCN(C(=O)Cn3ncc4c5ccccc5n(C)c4c3=O)CC2C)c1 (stereo unspecified) | inactive
54 | CCN(CC)S(=O)(=O)c1ccc2c(c1)c(=O)c(C(=O)N1CCN(c3cccc(Cl)c3)CC1)cn2C | inactive
55 | Cn1c(COc2ccccc2C(C)(C)C)nc2ccccc21 | inactive
56 | COc1cccc(CNC(=O)C2CCC(CNS(=O)(=O)c3cccs3)CC2)c1 (stereo unspecified) | inactive
57 | O=C(CCS(=O)(=O)c1cc(Br)cc2c1N(C(=O)C1CC1)CC2)Nc1ccc(C(F)(F)F)cc1 | inactive
58 | Cc1ccc(CNC(=O)CCC(=O)N2Cc3ccccc3Oc3ncccc32)cc1 | inactive
59 | COc1ccc(OC)c(NC(=O)CN2CCCN(Cc3cc(C)ccc3C)S2(=O)=O)c1 | inactive
60 | Cc1ccc(NC(=O)CN2C(=O)CC(C)Sc3ccccc32)c(C)c1 (stereo unspecified) | inactive
61 | Cc1ccccc1NC(=O)Cn1cc(C(=O)c2cccs2)c2ccccc21 | inactive
62 | CCOC(=O)c1c(NC(=O)Cc2coc3ccc(CC)cc23)sc2c1CCC2 | inactive
63 | O=C(O)c1ccc(CSc2nc3cccnc3n2Cc2cccc(F)c2)cc1 | inactive
64 | Cc1ccc(Cn2c(=O)n(-c3ccc(C)cc3)c(=O)c3c2c2cc(C)ccc2n3C)cc1 | inactive
65 | Cc1cccc(N2CCN(c3ccc(C(=O)O)cc3NC(=O)c3ccccc3F)CC2C)c1 (stereo unspecified) | inactive
66 | CCC(=O)N1CCc2cc(CNC(=O)Nc3ccccc3Cl)ccc21 | inactive
67 | COc1ccccc1N1CCN(CCCNC(=O)c2cnn(-c3ccccc3Cl)c2C2CCN(C(=O)OC(C)(C)C)CC2)CC1 | inactive
68 | CCCN1CCN(CCCNC(=O)Cn2nc(CC)n3c(cc4occc43)c2=O)CC1 | inactive
69 | CCCCn1c(SCC(=O)N2CCCC2=O)nc2cc(S(N)(=O)=O)ccc21 | inactive

Row | Compound | Potency
70 | C=Cc1ccc(Cn2c(C(=O)O)c(CNC3CCCC3)c3ccc(C)cc32)cc1 | inactive
71 | COC(=O)c1c(NC(=O)c2cc(=O)c3c(C)cc(C)cc3o2)sc2c1CCCC2 | inactive
72 | COCCNS(=O)(=O)c1cc(-c2nn3c(C)nnc3c3ccccc23)ccc1C | inactive
73 | COc1ccccc1CNc1ccc(-c2nc(-c3ccccc3C)no2)cc1[N+](=O)[O-] | inactive
74 | Cc1ccc(-c2cnc(NCc3ccc(C(C)C)cc3)n2C)cc1 | inactive
75 | Cc1cc(C)c(NC(=O)CSc2nc3nccnc3c(=O)n2CCc2c[nH]c3ccccc23)c(C)c1 | inactive
76 | CC1=C(c2ccc(C)c(C)c2)S(=O)(=O)NC1=NCc1ccccc1Cl | inactive
77 | Cc1cccc(C)c1-n1ncc(C(=O)NCCCN2CCCCC2)c1C1CCN(C(=O)OC(C)(C)C)CC1 | 14.1 µM (active)
78 | COc1ccc(-n2nc(C(=O)NCCc3ccc(Cl)cc3)c3c4ccccc4n(C)c3c2=O)cc1Cl | inactive
79 | O=C(Nc1ccc2nc(SCC(=O)N3CCc4ccccc43)sc2c1)c1ccccc1F | inactive
80 | COc1ccc(CCNc2nc3c(-c4cccc(F)c4)nnn3c3ccccc23)cc1OC | inactive
81 | Cc1ccc(C)c(NC(=O)CSC2=Nc3ccccc3N=C(c3ccc(F)cc3)C2)c1 | inactive
82 | COc1cc(Cl)c(NC(=O)C(NS(=O)(=O)c2cccs2)C(C)C)c(OC)c1 (stereo unspecified) | inactive
83 | COc1cccc2c1cc1c(=O)n(CC(=O)N3CCN(c4ccccc4)CC3)nc(C)n12 | inactive
84 | CCCCNC(=O)c1cc(-c2ccc(Cl)c(Cl)c2)on1 | inactive
85 | CCOc1ccc(CNC(=O)C2CCCN(S(=O)(=O)N(CC)c3ccc(OCC)cc3)C2)cc1 (stereo unspecified) | inactive
86 | CN1C(=O)c2ccccc2Sc2ccc(NC(=O)Cc3ccc(Cl)cc3)cc21 | inactive
87 | Cc1ccccc1-c1nc(SCC(=O)N(C)c2ccccc2)c2c(=O)n(C)c(=O)n(C)c2n1 | inactive
88 | O=C(CSc1nccn1C1CCCC1)Nc1cc(C(F)(F)F)ccc1Cl | inactive
89 | COc1ccc(CNc2nc(-c3ccc(Cl)cc3)nn2C(=O)c2ccccc2)cc1 | inactive
90 | CCCC(=O)N1CCN(c2nc3c(OC)ccc(C)c3s2)CC1 | inactive
91 | O=S(=O)(NCCS(=O)(=O)N1CCN(c2ccccc2)CC1)c1ccc(Cl)cc1 | inactive
92 | O=C(NC1CCCCC1)c1ccc(Cn2c(SCc3ccccc3)nc3cccnc32)cc1 | inactive

Row | Compound | Potency
93 | CCN1CCN(CCCNC(=O)c2cnn(-c3ccc(C)cc3C)c2C2CCN(C(=O)OC(C)(C)C)CC2)CC1 | inactive
94 | CCC1=Nc2cc(C(=O)NCCCOC(C)C)ccc2Sc2ccc(C)cc21 | inactive
95 | COc1cc(NC(=O)CCn2nc(C)cc2C)cc(OC)c1OC | inactive
96 | COc1ccccc1-c1cc2nc(C)c(CCC(=O)NC3CCCCC3)c(C)n2n1 | inactive
97 | CC(C)Cn1c(C2CC(=O)N(c3ccccc3Cl)C2)nc2ccccc21 (stereo unspecified) | inactive
98 | CCCS(=O)(=O)N1CCC(n2c(C(F)(F)F)nc3cccnc32)CC1 | inactive
99 | CSc1nc(-c2ccc(F)cc2)nc2c1Cc1c(CO)cnc(C)c1O2 | inactive
100 | COc1ccccc1CNC(=O)Cn1nc(C)c2nn(-c3ccc(Cl)cc3)c(C)c2c1=O | inactive
101 | COc1ccc(S(=O)(=O)N2CCN(c3ccc(F)cc3)CC2)cc1-c1noc(C)n1 | inactive
102 | COc1ccc2c(c1)c(N1CCCC1=O)c(C(=O)Nc1ccc(OC)c(Cl)c1)n2C | inactive
103 | Cc1ccccc1CSc1nc2c([nH]c3ccccc32)c(=O)n1C | inactive
104 | CC(=O)c1ccc(N2CCN(c3nc4c(S(=O)(=O)c5ccccc5)nnn4c4ccc(Cl)cc34)CC2)cc1 | inactive
105 | COc1ccc(-n2c(SCC(=O)Nc3ccc(Cl)c(C)c3)nc3n[nH]c(C)c3c2=N)cc1 | inactive
106 | COC(=O)c1cc2occc2n1Cc1nc(-c2ccc(C)cc2)oc1C | inactive
107 | Cc1ccc(CN2COc3cc(C)c4c(oc(=O)c5ccccc54)c3C2)cc1 | inactive
108 | CCC(=O)N1c2ccccc2CC1C(=O)N1CCN(c2ccccc2F)CC1 (stereo unspecified) | inactive
109 | c1ccc(CSc2ncnc3c2sc2nc(N4CCOCC4)c4c(c23)CCCC4)cc1 | inactive
110 | CCN(CC)c1ccc(NC(=O)Cn2nc3c(cc2=O)CCCC3)c(C)c1 | inactive
111 | CCN(C(=O)Cn1c(=O)nc(-c2ccccc2)c2cc(Cl)ccc21)c1cccc(C)c1 | inactive
